Assay outcomes: PubChem, several laboratories
Sampled rows, rich in hits. Any-hit rate of the full collection: about 1.4%.
GLD-1 RNA inh: GLD-1-TGE RNA interaction inhibition (C. elegans); Q17339; purified GLD-1 + fluorescein TGE RNA, fluorescence polarization; inhibition, % at 5.96 µM; hit rate 0.44% among 320,000; AID 2280;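 active = percent inhibition above a per-plate cutoff, the plate mean of test compounds plus 3 SD, cut at about 30% in these data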;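 also: 0% = DMSO wells with GLD-1 and probe and 100% = wells lacking GLD-1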
Target sequence (Q17339 whole entry, looked up): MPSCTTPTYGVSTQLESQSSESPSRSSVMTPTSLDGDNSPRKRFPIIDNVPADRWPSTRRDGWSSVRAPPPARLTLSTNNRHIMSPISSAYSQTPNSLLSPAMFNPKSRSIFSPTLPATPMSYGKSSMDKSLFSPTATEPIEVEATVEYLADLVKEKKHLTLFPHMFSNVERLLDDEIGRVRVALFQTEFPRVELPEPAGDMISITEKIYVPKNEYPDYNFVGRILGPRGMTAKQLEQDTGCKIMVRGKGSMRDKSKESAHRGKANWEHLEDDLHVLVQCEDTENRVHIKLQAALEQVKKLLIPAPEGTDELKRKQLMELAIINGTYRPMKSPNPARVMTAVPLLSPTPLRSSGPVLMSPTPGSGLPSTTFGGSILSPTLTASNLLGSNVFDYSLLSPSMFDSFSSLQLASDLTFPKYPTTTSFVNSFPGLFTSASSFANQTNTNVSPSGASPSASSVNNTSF
EBV gp42 block: blocks Epstein-Barr virus glycoprotein 42 binding. hit rate 0.42% among 220,000. AID 1085. Fluorescence polarization binding assay, mP read-out. inhibition, % (tested at 21.74 µM). Q1HVG2; in the data active = inhibition above about 50%
Target sequence (Q1HVG2 whole entry, looked up): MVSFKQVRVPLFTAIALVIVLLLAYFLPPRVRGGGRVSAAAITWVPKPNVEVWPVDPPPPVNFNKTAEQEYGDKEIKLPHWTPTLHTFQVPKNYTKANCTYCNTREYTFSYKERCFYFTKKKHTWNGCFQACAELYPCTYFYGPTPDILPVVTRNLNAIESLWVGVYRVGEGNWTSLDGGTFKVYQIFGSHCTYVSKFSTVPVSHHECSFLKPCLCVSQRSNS
E coli Lon inh: inhibitors of E. coli Lon protease; hit rate 0.42% among 360,000; AID 602123; purified E. coli Lon protease, fluorescence polarization; inhibition, % at 7.94 µM; in the data active = inhibition above about 13%, passing the limit was not always enough;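 also: 0% = enzyme with probe and DMSO and 100% = no enzyme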
MEX-5 binding: C. elegans MEX-5 TCR-2 RNA binding activity. Q9XUB2. MEX-5/FITC-TCR2 RNA binding, fluorescence polarization; active compounds read low. activity score (negative = inhibition of binding), % at 10 µM. hit rate 0.38% among 300,000;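 active = inhibition past about -25% in most replicates, and total fluorescence under double the plate's negative control median, limit read from the data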;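 also: 0% = DMSO and -100% = 5 µM competing unlabeled TCR2 RNA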
MCL1-BIM inh: disrupts human MCL1 binding to BIM-BH3 peptide; Q07820; GST-MCL1 / FITC-Bim-BH3 fluorescence polarization; inhibition, % at 10.9 µM; hit rate 0.68% among 320,000; AID 2057;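 active = inhibition above the mean inhibition of all tested compounds plus 3 SD, set per campaign, cut at about 40% in these data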;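 also: 0% = DMSO wells and 100% = unlabeled Bim-BH3 peptide control; higher means more loss of mP so more displacement of Bim peptide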
Bcl-xL primary: blocks human Bcl-xL binding to Bim BH3 peptide. inhibition, % at 10.9 µM. hit rate 0.7% among 320,000. GST-Bcl-xL / FITC-Bim BH3 peptide fluorescence polarization. Q07817;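 active = inhibition above the mean of all tested compounds plus 3 SD, cutoff set per campaign, cut at about 30% in these data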;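 also: 0% = DMSO wells and 100% = unlabeled Bim-BH3 peptide competitor; inhibitors lower millipolarization by displacing the labeled peptide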
E coli Lon conf: confirmation of E. coli Lon protease inhibitors | shares compounds with E coli Lon inh | purified E. coli Lon, fluorescence polarization | hit rate 31% among 1,400 | inhibition, % at 7.94 µM | AID 602230; in the data active = inhibition above about 16%;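 also: 0% = enzyme with probe and DMSO and 100% = no enzyme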
Numbers without * were called inactive; . = no result given; + = active, no number.

SMILES | GLD-1 RNA inh | EBV gp42 block | E coli Lon inh | MEX-5 binding | MCL1-BIM inh | Bcl-xL primary | E coli Lon conf
CCOC(=O)c1c(C)oc2c1c(C=NCCO)c(O)c1ccccc12 | . | -17 | 25* | -1 | . | . | 20*
CN1C(=O)CC(Nc2cccc3cccc(N)c23)C1=O (stereo not given) | 2 | -9 | 21* | -1 | 15 | 9 | 8
COC(=O)Nc1ccc(S(=O)(=O)Nc2ncccn2)cc1 | 3 | -9 | 27* | 0 | 5 | 1 | -78
O=C(O)c1ccc(N=Nc2c(O)[nH]c3ccc(Br)cc23)cc1 | -3 | . | -2 | -8 | -6 | 1 | .
CC1C(=O)C(C)C(c2ccco2)NC1c1ccco1 (stereo not given) | -2 | -19 | 24* | -2 | -4 | 0 | -5
COc1ccc(CN2CCN(C(=O)C3CCC(CNS(=O)(=O)c4ccccc4)CC3)CC2)c(OC)c1OC (stereo not given) | -1 | -4 | 143* | 2 | 6 | 4 | -4
CC1Cc2ccccc2N1C(=O)COC(=O)Cc1ccc(F)cc1 (stereo not given) | -12 | . | -3 | 1 | -3 | 0 | .
COc1ccc2nc(N3CCC(C)CC3)c(C#N)cc2c1 | 21 | 50 | 15* | -9 | 24 | 27 | 23*
CC(=O)OC(C(=O)NCCN1CCOCC1)c1c(F)cccc1F (stereo not given) | 8 | 2 | -8 | -1 | 8 | 4 | .
O=C(NCCCN1CCCC1=O)c1ccc2c(=O)n(Cc3ccco3)c(=S)[nH]c2c1 | -6 | -3 | 18* | -1 | 6 | 13 | 8
Cc1cc(OCC(=O)N2CCOCC2)ccc1NC(=O)c1ccccc1C | 1 | . | 17* | -2 | -2 | 2 | 0
Cc1cccc(NC(=O)COC(=O)c2ccc(S(=O)(=O)N3CCCC3)cc2)c1 | . | . | -3 | . | . | . | .
O=C(NCCc1nnc2ccc(N3CCCC3)nn12)c1ccccc1 | -1 | . | 19* | -2 | -3 | 1 | -4
CCOC(=O)N1CCN(C(=O)C(=O)c2cn(CC(=O)N3CCCCCC3)c3ccccc23)CC1 | 8 | . | 20* | -8 | 6 | 4 | 2
CCc1ccc(CNC(=O)CCc2cn(C)c3ccccc23)cc1 | -1 | . | 3 | 0 | -6 | 2 | .
NC(=O)CSc1cn(Cc2cccc(F)c2)c2ccccc12 | 0 | 4 | 26* | 1 | -2 | 4 | -9
Cc1ccc(-n2nc3c(=O)n(CC(=O)NCCc4ccco4)nc(C)c3c2C)cc1 | 4 | . | 36* | -3 | 2 | 6 | -2
CCOc1ccc(NC(=O)NCC2CCN(c3ccc(OC)cc3)C2)cc1 (stereo not given) | 3 | -1 | 23* | -1 | 8 | 8 | -10
COc1ccc(NC(=O)Nc2ccc(OCc3ccccc3)cc2)cn1 | . | . | 25* | -37* | . | . | 25*
O=C(CCNC(=O)c1ccccc1Cl)NCC(c1ccco1)N1CCCC1 (stereo not given) | 4 | . | -4 | 0 | 5 | 10 | .
Cc1cccc(-n2ccc(=O)c(C(=O)Nc3ccc(S(=O)(=O)Nc4nccc(C)n4)cc3)n2)c1 | 1 | . | -4 | -9 | 11 | 8 | .
CCOC(=O)c1cc2c(ccn2C)n1Cc1ccccc1C | 11 | 8 | -4 | 1 | 5 | 5 | .
Cc1cc(NCC(=O)Nc2ccc(C)c(S(=O)(=O)N3CCOCC3)c2)ccc1Br | . | . | -13 | . | . | . | .
COc1cccc(C2=CC(c3cccs3)n3nnnc3N2)c1 (stereo not given) | 15 | 13 | 35* | . | 17 | 15 | 10
O=C1Cc2cc(S(=O)(=O)N3CCN(c4cccc(Cl)c4)CC3)ccc2N1 | -5 | . | 52* | 3 | -25 | -22 | -6
SMILES | GLD-1 RNA inh | EBV gp42 block | E coli Lon inh | MEX-5 binding | MCL1-BIM inh | Bcl-xL primary | E coli Lon conf
O=C(Cn1nnc(-c2ccccc2)n1)N/N=C/c1cccc([N+](=O)[O-])c1 | 5 | -4 | -4 | 2 | 7 | 6 | .
COc1ccc(S(=O)(=O)NCCc2c[nH]c3ccc(C)cc23)cc1 | . | . | -4 | 2 | . | . | .
COc1cc2c(C#N)c(N3CCc4ccccc4C3)nc(N)c2c(N)n1 | 16 | . | 56* | 0 | 30 | 23 | -16
COc1ccc2c3c(cccc13)N(C)N=C2C | 42* | 21 | 37* | -9 | 87* | 97* | 21*
COc1cccc(-c2nn(-c3ccc(C)cc3)cc2C(=O)N2CCN(C3CCS(=O)(=O)C3)CC2)c1 (stereo not given) | 3 | . | -9 | . | 1 | 2 | .
CSc1sccc1/C=N/O | 4 | -8 | 4 | -2 | 6 | 6 | .
O=c1oc2ccccc2c(O)c1Sc1c(O)c2ccccc2oc1=O | . | . | 28* | . | . | . | 35*
CN(C)C(=O)c1cccc(-c2cnc3c(NC=O)cc(-c4ccccc4N(C)C)cn23)c1 | . | . | + | . | . | . | 124*
CCN(CC(=O)Nc1ccc(OC)cc1)CC(=O)Nc1cccc(S(=O)(=O)N2CCOCC2)c1 | . | . | 0 | . | . | . | .
CCOC(=O)NC(=O)/C(C#N)=C\Nc1sccc1C(=O)OC | + | 12 | + | -8 | + | + | 2
CN(C)/C=N/c1ncn(-c2ncc(C(F)(F)F)cc2Cl)n1 | -1 | -7 | -2 | -2 | 3 | 5 | .
O=Cc1c(N2CCN(c3ccccc3)CC2)nc2ccccn2c1=O | -2 | 1 | -1 | -3 | -2 | 8 | .
CCCN1CCCc2cc(CN)ccc21 | 46* | 79* | 38* | -60* | 127* | 108* | 47*
CN1CC=C2C(C#N)=C(N)C(C#N)(C#N)C(Cc3ccccc3)C2C1 (stereo not given) | 69* | 49 | 39* | -69* | 129* | 118* | 9
O=C(COc1cccnc1[N+](=O)[O-])Nc1c(Cl)cccc1Cl | 3 | . | 6 | . | . | . | .
C[C@H](NC(=O)C1CC(=O)N(c2ccc3c(c2)OCO3)C1)C(=O)NC1CCCC1 (stereo not given in full) | -3 | . | -5 | -2 | 1 | 5 | .
O=C(COC(=O)C1CCN(c2ccc(C(F)(F)F)cn2)CC1)Nc1ccc(F)cc1[N+](=O)[O-] | -1 | . | 7 | -1 | 5 | 5 | .
Cc1cc(C(=O)N/N=C/c2ccc(-c3ccc([N+](=O)[O-])cc3C)o2)n[nH]1 | -7 | . | 13 | -16 | 12 | 12 | .
CC(C)C1Nc2ccc(S(N)(=O)=O)cc2C2C=CCC21 (stereo not given) | 11 | 0 | -8 | -10 | 20 | 20 | .
COC(=O)Oc1ccc(/C=C/C(=O)OC(C)C)cc1OC(=O)OC | 3 | -11 | 7 | 1 | 12 | 6 | .
Fc1ccc(CNCCC(Cc2ccccc2)c2ccco2)cc1 (stereo not given) | 3 | -9 | -4 | 2 | 8 | 11 | .
O=C(Nc1cc(S(=O)(=O)N2CCOCC2)ccc1N1CCCCC1)c1ccccc1Br | -2 | . | -19 | . | . | . | .
Clc1ccccc1N=Nc1ccccn1 | . | . | + | . | . | . | 10
Cc1ccc(N2C(N)=C(C#N)C(c3cc(CN4CCOCC4)cs3)C3=C2CC(C)(C)CC3=O)cc1 (stereo not given) | -1 | 3 | -3 | -1 | 5 | 6 | .
